In PubChem BioAssay AID1159580 (chemical genetic matrix, 2015):
“And” between values parts separate entries of the source, which are not always exact repeats. Equal entries are not always repeated. About 2,000 (36%) of roughly 5,500 compounds were called active. About 18% were inconclusive and are not listed. Rule as the data show it: active = normalized growth mostly below about 0.91 (no sharp cut-off); inconclusive = no clear call, values can overlap the other calls; inactive = mostly above about 0.92. The list shows a part of the results.

Test: chemical genetic growth profiling, strain panel (AID 1159580);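 also: tested at 20 µM; growth read once vehicle control cultures reached saturation at 30 °C; 1 = growth at the plate median or of vehicle wells; lower values mean less growth of the strain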
Conditions: S. cerevisiae deletion strains, growth OD

Measured: normalized growth

CC1(C)C(=O)C=C[C@@]2(C)C1C[C@@H](O)[C@]1(C)C2CC[C@@]2(C)[C@H](c3ccoc3)OC(=O)[C@H]3O[C@]321 (stereo partly specified)
inactive: locus YAL021C, strain ccr4, hits give low values 0.988 | locus YAL026C, strain drs2, hits give low values 0.996 | locus YAL030W, strain snc1, hits give low values 0.995 | locus YBL061C, strain skt5, hits give low values 1 | locus YBR009C, strain hhf1, hits give low values 1 | locus YBR021W, strain FUR4, hits give low values 1 | locus YBR023C, strain chs3, hits give low values 1.01 | locus YBR171W, strain sec66, hits give low values 0.998 | locus YBR229C, strain ROT2, hits give low values 0.939 | locus YBR231C, strain swc5, hits give low values 1.01 | locus YBR279W, strain paf1, hits give low values 1 | locus YCL011C, strain gbp2, hits give low values 1.01 | locus YCL016C, strain dcc1, hits give low values 1 | locus YCL029C, strain bik1, hits give low values 0.969 | locus YCL061C, strain MRC1, hits give low values 0.998 | locus YCL069W, strain vba3, hits give low values 0.998 | locus YCR088W, strain abp1, hits give low values 0.999 | locus YDL005C, strain med2, hits give low values 0.999 | locus YDL035C, strain GPR1, hits give low values 0.956 | locus YDL040C, strain nat1, hits give low values 1 | locus YDL074C, strain BRE1, hits give low values 0.958 | locus YDL101C, strain DUN1, hits give low values 0.98 | locus YDL185W, strain tfp1, hits give low values 0.954 | locus YDL192W, strain arf1, hits give low values 0.979 | locus YDR001C, strain nth1, hits give low values 0.985 | locus YDR069C, strain doa4, hits give low values 1.01 | locus YDR101C, strain arx1, hits give low values 0.97 | locus YDR137W, strain rgp1, hits give low values 0.985 | locus YDR159W, strain sac3, hits give low values 1.01 | locus YDR162C, strain NBP2, hits give low values 0.949 | locus YDR195W, strain ref2 0.986 | locus YDR297W, strain sur2, hits give low values 1 | locus YDR318W, strain mcm21, hits give low values 0.972 | locus YDR334W, strain swr1, hits give low values 0.995 | locus YDR335W, strain msn5, hits give low values 0.996 | locus YDR388W, hits give low values 0.996 | locus YDR392W, strain spt3, hits give low values 1.01 | locus YDR502C, strain sam2, hits give low values 1 | locus YEL003W, strain gim4, hits give low values 1 | locus YEL037C, strain rad23, hits give low values 0.995 | locus YEL061C, strain CIN8 (second series), hits give low values 0.994 | locus YER015W, strain faa2, hits give low values 0.99 | locus YER016W, strain bim1, hits give low values 1 | locus YER110C, hits give low values 0.968 | locus YER111C, strain swi4, hits give low values 1 | locus YER155C, strain BEM2 (second series), hits give low values 1 | locus YER155C, strain BEM2, hits give low values 1.01 | locus YER167W, strain BCK2, hits give low values 0.973 | locus YFR010W, strain ubp6, hits give low values 0.984 | locus YGL078C, strain dbp3, hits give low values 0.992 | locus YGL086W, strain mad1, hits give low values 0.988 | locus YGL167C, strain pmr1, hits give low values 1.01 | locus YGL173C, strain kem1, hits give low values 1.01 | locus YGL227W, strain vid30, hits give low values 1.01 | locus YGL240W, strain doc1, hits give low values 1.01 | locus YGL248W, strain PDE1, hits give low values 0.961 | locus YGL253W, strain hxk2, hits give low values 1 | locus YGR135W, strain pre9, hits give low values 1.04 | locus YGR229C, strain SMI1, hits give low values 0.95 | locus YGR252W, strain gcn5, hits give low values 0.965 | locus YHR013C, strain ard1, hits give low values 1.01 | locus YHR027C, strain rpn1, hits give low values 0.986 | locus YHR030C, strain SLT2, hits give low values 0.966 | locus YHR079C, strain IRE1 (second series), hits give low values 0.99 | locus YHR079C, strain IRE1, hits give low values 0.936 | locus YHR094C, strain hxt1, hits give low values 0.978 | locus YHR129C, strain ARP1, hits give low values 0.987 | locus YHR142W, strain chs7, hits give low values 1.01 | locus YHR200W, strain rpn10, hits give low values 0.976 | locus YIL066C, strain RNR3, hits give low values 0.94 | locus YIL073C, strain SPO22, hits give low values 0.928 | locus YIL125W, strain kgd1, hits give low values 0.985 | locus YIR030C, strain dcg1, hits give low values 0.992 | locus YJL092W, strain hpr5, hits give low values 0.999 | locus YJL095W, strain BCK1 (second series), hits give low values 1 | locus YJL095W, strain BCK1, hits give low values 1.01 and 0.956 | locus YJL115W, strain asf1, hits give low values 0.997 | locus YJL129C, strain trk1, hits give low values 0.991 | locus YJL134W, strain LCB3, hits give low values 0.98 | locus YJL154C, strain vps35, hits give low values 0.992 | locus YJL164C, strain tpk1, hits give low values 1 | locus YJL166W, strain qcr8, hits give low values 1.01 | locus YJL168C, strain set2, hits give low values 0.998 | locus YJL187C, strain SWE1 (second series), hits give low values 1 | locus YJL187C, strain SWE1, hits give low values 1.02 | locus YJR043C, strain POL32, hits give low values 0.937
